# The panel holds about 83,000 compounds, 20% with a hit somewhere; the sample as a whole holds those more often.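 The endpoint reported here, percent growth, reads 100 for growth as untreated, 0 for no net growth and -100 for all cells dead.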 The source made the active and inactive calls. Rule for the calls: active = growth percent below 10; inactive = the rest.
# Tested on: HCT-116 colon
# Test: NCI-60 one-dose screen, 48 h (100 = growth as untreated, 0 = no growth, -100 = all killed)
# Details: 10 µM unless noted
row,SMILES,growth
1,Cn1cnc(-c2cc3nccc(Oc4ccc(NC(=S)NC(=O)Cc5ccccc5)cc4F)c3s2)c1,78.8% (inactive)
2,C#Cc1cccc(Nc2ncnc3cc(OC)c(OCCCCCCC(=O)NO)cc23)c1,-27.4% (active)
3,CCCCn1c(C)nc2ccc(Nc3nc(N4CCN(C)CC4)nc4nc[nH]c34)cc21,75.8% (inactive)
4,O=C(Cn1ccc2ccccc21)Nc1ccc(-c2nc3ccccc3s2)cc1,102% (inactive)
5,O=C(NOC[C@H](O)CO)c1ccc(F)c(F)c1Nc1ccc(I)cc1F,11.5% (inactive)
6,Cc1sc2c(c1C)c(=O)nc1c(-c3nc4ccccc4s3)n[nH]n12,90% (inactive)
7,CC1(/C=N/NC(N)=S)NC(=O)NC1=O (stereo not drawn),98.4% (inactive)
8,COC(=O)CNC(=O)[C@@H](OC)[C@@H]1Cc2cc3cc(OC4CC(OC5CC(O)C(O)C(C)O5)C(O)C(C)O4)c(C)c(O)c3c(O)c2C(=O)[C@H]1OC1CC(OC2CC(OC3CC(C)(O)C(O)C(C)O3)C(O)C(C)O2)C(O)C(C)O1 (stereo partly drawn),3.52% (active)
9,COc1ccc2c(CCC(c3ccccc3)c3ccccc3)c3[n+](cc2c1OC)CCc1cc2c(cc1-3)OCO2,6.81% (active)
10,O=C(NC[C@H](O)CO)c1ccncc1Nc1ccc(I)cc1F,9.79% (active)
11,CC(C)(C)OC(=O)N1CCC(O)[C@@H](O[Si](c2ccccc2)(c2ccccc2)C(C)(C)C)[C@H]1/C=C/c1ccccc1 (stereo partly drawn),24.9% (inactive)
12,C1=C\COCc2cc(ccc2OCCN2CCCC2)Nc2nccc(n2)-c2cccc(c2)COC/1,1.18% (active)
13,COc1cccc(Nc2ncnn3ccc(CN4CC[C@@H](N)[C@H](O)C4)c23)c1,21.9% (inactive)
14,C=C1C(=O)O[C@H]2[C@H]1CC/C(C=Nc1c(N)cc(C(F)(F)F)cc1C(F)(F)F)=C\CC[C@@]1(C)O[C@@H]21,-72.8% (active)
15,CO[C@H]1C[C@@H]2CC[C@@H](C)[C@@](O)(O2)C(=O)C(=O)N2CCCC[C@H]2C(=O)O[C@H]([C@H](C)C[C@@H]2CC[C@@H](OC(=O)C(C)(CO)CO)[C@H](OC)C2)CC(=O)[C@H](C)/C=C(\C)[C@@H](O)[C@@H](OC)C(=O)[C@H](C)C[C@H](C)\C=C/C=C/C=C/1C,23.8% (inactive)
16,N#Cc1ccc(-n2nnc3ccccc32)cc1C#N,102% (inactive)
17,CCN(CC)CCNc1ccc(N=Nc2cnc3ccccc3c2)c2ccccc12,-94.8% (active)
18,O=c1[nH]c(N2CCOCC2)nc2scc(-c3ccccc3)c12,98.3% (inactive)
19,CSc1nc2ncncc2[nH]1,84.8% (inactive)
20,CN1CCC(CNc2ccc3ncc(-c4cccc(OC(F)(F)F)c4)n3n2)CC1,-75.1% (active)
21,Nc1c2c(c(O)c3c1=C(CO)C=N3)=NCCS2,-90.7% (active)
22,COc1cc2nccc(Oc3ccc(NC(=O)Nc4cc(C)on4)c(Cl)c3)c2cc1OC,-4.79% (active)
23,CN1CCN(c2nc(C3=C(c4c[nH]c5ccccc45)C(=O)NC3=O)c3ccccc3n2)CC1,32.4% (inactive)
24,COc1cnc2c(c1)C(=O)c1c-2n(CCCn2ccnc2)c(=O)c2cc(Cl)ccc12,-20.7% (active)
25,COc1ccc(-c2nocc2-c2cc(OC)c(OC)c(OC)c2)cc1,6.36% (active)

# Tested on: HCC-2998 colon
# Test: as above
# Details: 10 µM
row,SMILES,growth
1,O=C(Nc1ccc(C(=O)Nc2ccc(C3=NCCCN3)cc2)cc1)Nc1ccc(C2=NCCCN2)cc1,101% (inactive)
2,CC(C)C1CCC(C)C(C2(C#N)C(N)=NC(N)=C2C#N)C1=O (stereo not drawn),95.8% (inactive)
3,O=C(/C=C/c1ccc2c(c1)OCO2)c1c(O)c2ccccc2oc1=O,112% (inactive)
4,CCNC(=O)C#Cc1ccc2c(C(=Nc3ccc(CN(C)C)cc3)c3ccccc3)c(O)[nH]c2c1,-17.3% (active)
5,CNS(=O)(=O)Nc1nccc(Cc2c(C)c3ccc(Oc4ncccn4)cc3oc2=O)c1F,1.07% (active)
6,C[C@@H](NC(=O)c1ncnc(N)c1Cl)c1ncc(C(=O)Nc2cc(C(F)(F)F)c(Cl)cn2)s1,69.4% (inactive)
7,COc1ccc(Nc2ncccc2NC(=O)c2cn(Cc3cccc(Oc4ccccc4)c3)nn2)cc1,115% (inactive)
8,COc1ccc(OC)c(NC2=C(SCCc3ccccc3)C(=O)c3ccccc3C2=O)c1,102% (inactive)
9,O=C(O)c1ccc2c(c1)nc(Nc1cccc(Cl)c1)c1ccncc12,15.1% (inactive)
10,Cc1nc(Nc2n[nH]c3c2CN(C(=O)N[C@H](CN(C)C)c2ccccc2)C3(C)C)c2sccc2n1,-55.1% (active)
11,NC1(C(=O)N[C@@H](CCO)c2ccc(Cl)cc2)CCN(c2ncnc3[nH]ccc23)CC1,46.8% (inactive)
12,COC[C@@H](C)n1c(C2CCOCC2)nc2c1C1C=C(OC)C(c3c(C)noc3C)=CC1N=C2 (stereo partly drawn),52.7% (inactive)
13,N#CC1(C#N)C(c2cccs2)NC(c2cccs2)C1(C#N)C#N (stereo not drawn),100% (inactive)
14,Cn1cnc(-c2cc3nccc(Oc4ccc(NC(=S)NC(=O)Cc5ccccc5)cc4F)c3s2)c1,104% (inactive)
15,C#Cc1cccc(Nc2ncnc3cc(OC)c(OCCCCCCC(=O)NO)cc23)c1,-53.5% (active)
16,CCCCn1c(C)nc2ccc(Nc3nc(N4CCN(C)CC4)nc4nc[nH]c34)cc21,83.6% (inactive)
17,O=C(Cn1ccc2ccccc21)Nc1ccc(-c2nc3ccccc3s2)cc1,103% (inactive)
18,O=C(NOC[C@H](O)CO)c1ccc(F)c(F)c1Nc1ccc(I)cc1F,-15.9% (active)
19,Cc1sc2c(c1C)c(=O)nc1c(-c3nc4ccccc4s3)n[nH]n12,96.3% (inactive)

row,SMILES,growth
1,CC1(/C=N/NC(N)=S)NC(=O)NC1=O (stereo not drawn),118% (inactive)
2,COC(=O)CNC(=O)[C@@H](OC)[C@@H]1Cc2cc3cc(OC4CC(OC5CC(O)C(O)C(C)O5)C(O)C(C)O4)c(C)c(O)c3c(O)c2C(=O)[C@H]1OC1CC(OC2CC(OC3CC(C)(O)C(O)C(C)O3)C(O)C(C)O2)C(O)C(C)O1 (stereo partly drawn),-42.3% (active)
3,COc1ccc2c(CCC(c3ccccc3)c3ccccc3)c3[n+](cc2c1OC)CCc1cc2c(cc1-3)OCO2,-13.7% (active)
4,O=C(NC[C@H](O)CO)c1ccncc1Nc1ccc(I)cc1F,2.1% (active)
5,CC(C)(C)OC(=O)N1CCC(O)[C@@H](O[Si](c2ccccc2)(c2ccccc2)C(C)(C)C)[C@H]1/C=C/c1ccccc1 (stereo partly drawn),44.8% (inactive)
6,C1=C\COCc2cc(ccc2OCCN2CCCC2)Nc2nccc(n2)-c2cccc(c2)COC/1,-16.4% (active)
7,COc1cccc(Nc2ncnn3ccc(CN4CC[C@@H](N)[C@H](O)C4)c23)c1,77.1% (inactive)
8,C=C1C(=O)O[C@H]2[C@H]1CC/C(C=Nc1c(N)cc(C(F)(F)F)cc1C(F)(F)F)=C\CC[C@@]1(C)O[C@@H]21,-77.5% (active)
9,CO[C@H]1C[C@@H]2CC[C@@H](C)[C@@](O)(O2)C(=O)C(=O)N2CCCC[C@H]2C(=O)O[C@H]([C@H](C)C[C@@H]2CC[C@@H](OC(=O)C(C)(CO)CO)[C@H](OC)C2)CC(=O)[C@H](C)/C=C(\C)[C@@H](O)[C@@H](OC)C(=O)[C@H](C)C[C@H](C)\C=C/C=C/C=C/1C,41.6% (inactive)
10,N#Cc1ccc(-n2nnc3ccccc32)cc1C#N,104% (inactive)
11,CCN(CC)CCNc1ccc(N=Nc2cnc3ccccc3c2)c2ccccc12,-95.4% (active)
12,O=c1[nH]c(N2CCOCC2)nc2scc(-c3ccccc3)c12,106% (inactive)
13,CSc1nc2ncncc2[nH]1,108% (inactive)
14,CN1CCC(CNc2ccc3ncc(-c4cccc(OC(F)(F)F)c4)n3n2)CC1,-84.4% (active)
15,Nc1c2c(c(O)c3c1=C(CO)C=N3)=NCCS2,-94.2% (active)
16,COc1cc2nccc(Oc3ccc(NC(=O)Nc4cc(C)on4)c(Cl)c3)c2cc1OC,56.6% (inactive)
17,CN1CCN(c2nc(C3=C(c4c[nH]c5ccccc45)C(=O)NC3=O)c3ccccc3n2)CC1,19.2% (inactive)
18,COc1cnc2c(c1)C(=O)c1c-2n(CCCn2ccnc2)c(=O)c2cc(Cl)ccc12,31.6% (inactive)
19,COc1ccc(-c2nocc2-c2cc(OC)c(OC)c(OC)c2)cc1,13.4% (inactive)

# — PubChem BioAssay (NCI)
